# Assay results published in PubChem BioAssay (Tox21).
# A number with no mark means an inactive call. Records with an inconclusive call do not appear. Where a call stands in place of a potency, no number is given. Active and inactive are the calls of the source. Unless noted, the call rests on the fitted dose curve; in most records, active means well fitted curve in the direction sought with a large enough effect in the repeat runs; inconclusive means weak or mixed curves; inactive means no such curve, though single readings can be large; an effect the other way counts as inactive or inconclusive.
# Key:
# [1] = qHTS assay for small molecule agonists of the p53 signaling pathway (AID 651631; calls by dose curve; further: nearly all actives have a fitted effect of over 15% in size)
# In short: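 Testing took place in human colorectal HCT-116 cells with stable p53RE-driven beta-lactamase. After 16 h of compound exposure at 37 °C, a FRET substrate was added and fluorescence recorded 2 h later.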
# [2] = qHTS assay for small molecules that induce genotoxicity in human embryonic kidney cells expressing luciferase-tagged ATAD5 - cell viability (AID 651634; calls by dose curve; further: nearly all actives have a fitted effect of over 25% in size)
# In short: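 HEK293T cells carrying luciferase-tagged ATAD5, 2,000 cells/well, exposed to compound for 15.5 hr at 37C. Viability read as live-cell protease activity by CellTiter-Fluor fluorescence after 30 min at 37C.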
# [3] = qHTS assay for small molecule disruptors of the mitochondrial membrane potential - cell viability (AID 720634; calls by dose curve;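 further: human HepG2 liver cancer cells; series mostly up to about 83 µM; nearly all actives have a fitted effect of over 20% in size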)
# In short: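 HepG2 cells, 2,000 per well, attached overnight, then treated 1 hr at 37 C, 5% CO2. Viability read as ATP by CellTiter-Glo luminescence after 30 min at room temperature. Read in the same wells as the m-MPI membrane-potential dye assay.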
# [4] = qHTS assay to test for compound auto fluorescence at 590 nm (red) in HepG2 cells (AID 720674)
# In short: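 We screened compounds on adherent HepG2 cells, incubating them for an hour at 37 C in 5% CO2 before reading emission at 590 nm under 540 nm excitation; values reflect equivalence to Rose Bengal sodium fluorescence.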
# [5] = qHTS assay to test for compound auto fluorescence at 535 nm (green) in HepG2 cells (AID 720675)
# [6] = qHTS assay to test for compound auto fluorescence at 460 nm (blue) in HEK293 cells (AID 720678)
# In short: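 Blue-channel (Ex/Em 405/460 nm) intensity measured in HEK293 cultures after overnight compound exposure at 37C; signal expressed relative to triamterene. Cells plated 2,000 per well in 10% dialyzed FBS medium and allowed 4-5 hr to attach.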
# [7] = qHTS assay to test for compound auto fluorescence at 590 nm (red) in HEK293 cells (AID 720679)
# In short: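 Red-channel autofluorescence (Ex/Em 540/590 nm; Rose Bengal sodium reference) was measured after overnight 37C, 5% CO2 exposure of attached HEK293 cells, 2,000 per well in medium with 10% dialyzed FBS.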
# [8] = qHTS assay to test for compound auto fluorescence at 535 nm (green) in HEK293 cells (AID 720680)
# [9] = qHTS assay to test for compound auto fluorescence at 460 nm (blue) in HEK293 cell free culture (AID 720681)
# In short: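 Blue fluorescence (Ex 405/Em 460 nm, triamterene-equivalent) was read immediately after pin transfer of compound or DMSO into medium (DMEM, 10% FBS) without cells.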
# [10] = qHTS assay to test for compound auto fluorescence at 535 nm (green) in HEK293 cell free culture (AID 720682)
# In short: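 DMEM + 10% FBS, cell-free; cpd or DMSO pinned in; Ex485/Em535 read; output as fluorescein-equivalent signal.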
# [11] = qHTS assay to test for compound auto fluorescence at 590 nm (red) in HEK293 cell free culture (AID 720683)
# In short: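 Red-channel autofluorescence of compounds in culture medium (DMEM, 10% FBS), no cells, measured at 540/590 nm. Rose Bengal sodium is the reference fluorophore for equivalence.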
# [12] = qHTS assay to test for compound auto fluorescence at 590 nm (red) in HepG2 cell free culture (AID 720684)
# In short: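 Plate contents were MEM with 10% FBS plus test compound or DMSO, no cells. Fluorescence was recorded with 540 nm excitation and 590 nm emission.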
# [13] = qHTS assay to test for compound auto fluorescence at 460 nm (blue) in HepG2 cell free culture (AID 720685)
# In short: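 Compound (23 nL) or DMSO pinned into cell-free MEM with 10% FBS; blue fluorescence read at 405/460 nm excitation/emission, expressed as auto-fluorescence equivalency to triamterene.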
# [14] = qHTS assay to test for compound auto fluorescence at 460 nm (blue) in HepG2 cells (AID 720687)
# In short: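 Blue-channel autofluorescence (Ex/Em 405/460 nm, triamterene-equivalent) was measured after 1 hr compound exposure at 37 C, 5% CO2. Cells were HepG2, plated overnight at 37 C in MEM plus 10% FBS.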
# [15] = molecular target: Glucocorticoid receptor (Homo sapiens) (UniProt P04150); test: qHTS assay to identify small molecule agonists of the glucocorticoid receptor (GR) signaling pathway (AID 720691; active means well fitted activation curve with a large enough effect in the signal ratio in the repeat runs, not every such curve was filed as active; the % refers to the signal ratio)
# In short: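 GR-bla HeLa cells carrying a GRE-driven beta-lactamase reporter, exposed to compounds for 18 h at 37 C. Reporter activation read as fluorescence after 2 h with LiveBLAzer B/G FRET substrate at room temperature.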
# [16] = molecular target: Glucocorticoid receptor (Homo sapiens) (UniProt P04150); test: qHTS assay to identify small molecule antagonists of the glucocorticoid receptor (GR) signaling pathway (AID 720692; active means well fitted inhibition curve with a large enough effect in the signal ratio in the repeat runs, not every such curve was filed as active; the % refers to the signal ratio)
# In short: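 GR-bla HeLa cells carrying a GRE-driven beta-lactamase reporter received compound after 4 h plating, then dexamethasone (5 nM final). After 18 h at 37C, the FRET substrate was loaded for 2 h at room temperature and fluorescence read.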
# [17] = qHTS assay for small molecule disruptors of the mitochondrial membrane potential (AID 720635); further: potency means the concentration at half of the fitted maximal effect
# In short: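 Mitochondrial membrane potential tracked with Mito-MPS dye, red aggregates (ex 540/em 590 nm) against green monomers (ex 490/em 535 nm). Compound treatment 1 hr at 37C, dye 30 min in HepG2.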
# [18] = qHTS assay to test for compound auto fluorescence at 535 nm (green) in HepG2 cell free culture (AID 720686)
# [19] = qHTS assay for small molecules that induce genotoxicity in human embryonic kidney cells expressing luciferase-tagged ATAD5 (AID 651632); further: nearly all actives have a fitted effect of over 15% in size
# In short: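 HEK293T cells carrying luciferase-tagged ATAD5 were given compound or DMSO vehicle and incubated 16 hr at 37C, 5% CO2. Luciferase activity was read after 30 min at room temperature with Amplite; a rise signals genotoxic stress.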
# [20] = qHTS assay for small molecule agonists of the p53 signaling pathway - cell viability (AID 651633; calls by dose curve; further: series mostly up to about 83 µM; nearly all actives have a fitted effect of over 30% in size)
# In short: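 Viability counter-read: CellTiter-Glo luminescence (30 min, room temperature) in the same p53RE-bla plates. These plates had been exposed to compounds for 16 h at 37 C.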
# Chain of Glucocorticoid receptor (Homo sapiens) (P04150 whole entry, looked up): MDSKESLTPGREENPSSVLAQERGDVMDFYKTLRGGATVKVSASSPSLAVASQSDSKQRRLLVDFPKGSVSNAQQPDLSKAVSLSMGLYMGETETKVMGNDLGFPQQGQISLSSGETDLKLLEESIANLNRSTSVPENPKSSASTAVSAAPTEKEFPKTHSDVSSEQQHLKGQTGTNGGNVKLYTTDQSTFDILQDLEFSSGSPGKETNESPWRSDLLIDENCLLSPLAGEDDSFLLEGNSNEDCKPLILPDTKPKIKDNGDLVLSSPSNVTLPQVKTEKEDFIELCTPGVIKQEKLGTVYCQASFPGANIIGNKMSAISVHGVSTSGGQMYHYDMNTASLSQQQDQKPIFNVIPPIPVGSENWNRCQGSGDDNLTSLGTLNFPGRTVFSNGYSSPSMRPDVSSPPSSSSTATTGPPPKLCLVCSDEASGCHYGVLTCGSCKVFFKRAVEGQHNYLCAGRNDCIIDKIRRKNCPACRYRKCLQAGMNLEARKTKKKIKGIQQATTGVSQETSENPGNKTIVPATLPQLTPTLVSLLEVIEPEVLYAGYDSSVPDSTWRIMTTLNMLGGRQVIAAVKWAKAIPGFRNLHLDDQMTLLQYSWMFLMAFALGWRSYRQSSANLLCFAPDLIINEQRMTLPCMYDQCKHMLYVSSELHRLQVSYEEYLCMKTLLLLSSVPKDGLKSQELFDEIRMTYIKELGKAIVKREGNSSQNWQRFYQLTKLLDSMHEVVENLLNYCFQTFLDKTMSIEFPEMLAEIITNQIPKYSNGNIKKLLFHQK
smiles,measurement,setting,value
NC(=S)N/N=C/c1cccnc1,Potency,[1],inactive
same,Potency,[2],inactive
same,Potency,[3],inactive
same,outcome,[4],inactive
same,outcome,[5],inactive
same,Potency,[6],inactive
same,outcome,[7],inactive
same,outcome,[8],inactive
same,Potency,[9],inactive
same,outcome,[10],inactive
same,outcome,[11],inactive
same,outcome,[12],inactive
same,Potency,[13],inactive
same,Potency,[14],inactive
same,Potency,[15],inactive
same,Potency,[16],inactive
CC(=O)/C(C)=C/C1C(C)=CCCC1(C)C (stereo not given),Potency,[1],inactive
same,Potency,[2],inactive
same,Potency,[3],inactive
same,Potency,[17],inactive
same,outcome,[4],inactive
same,Potency,[6],inactive
same,outcome,[7],inactive
same,outcome,[8],inactive
same,outcome,[10],inactive
same,outcome,[11],inactive
same,outcome,[12],inactive
same,Potency,[13],inactive
same,outcome,[18],inactive
same,Potency,[14],inactive
same,Potency,[15],inactive
same,Potency,[16],inactive
Cn1sccc1=O,Potency,[19],inactive
same,Potency,[20],inactive
same,Potency,[2],inactive
same,Potency,[3],inactive
same,Potency,[17],61.1 µM (active)
same,outcome,[4],inactive
same,Potency,[6],inactive
same,outcome,[7],inactive
same,outcome,[8],inactive
same,Potency,[9],inactive
same,outcome,[10],inactive
same,outcome,[11],inactive
same,outcome,[12],inactive
same,Potency,[13],inactive
same,outcome,[18],inactive
same,Potency,[14],inactive
same,Potency,[15],inactive
CN1CCC(OC(c2ccccc2)c2ccccc2)CC1,Potency,[19],inactive
same,Potency,[20],inactive
same,Potency,[2],inactive
same,Potency,[3],inactive
same,"fluorescence, relative to Rose Bengal",[4],-0.513% [at 18.6 µM]
same,"fluorescence, % of fluorescein control",[5],-0.0945% [at 18.6 µM]
same,"fluorescence, % of triamterene",[6],-0.105% [at 18.6 µM]
same,"fluorescence, % of fluorescent control",[7],0.0005% [at 18.6 µM]
same,"fluorescence, % of fluorescein",[8],-0.132% [at 18.6 µM]
same,"fluorescence, % of fluorescent control",[9],-0.231% [at 18.6 µM]
same,activity change,[10],-0.251% [at 18.6 µM]
same,"fluorescence, % of fluorescent control",[11],0.167% [at 18.6 µM]
same,"fluorescence, % of Rose Bengal",[12],0.0772% [at 18.6 µM]
same,"fluorescence, % of fluorescent control",[13],-0.163% [at 18.6 µM]
same,"fluorescence, % of fluorescein control",[18],-0.14% [at 18.6 µM]
same,"fluorescence, % of fluorescent control",[14],-0.0097% [at 18.6 µM]
same,Potency,[15],inactive
same,Potency,[16],inactive
CCCCCCCCCCCCC(=O)O,Potency,[1],inactive
same,Potency,[20],inactive
same,Potency,[2],inactive
same,Potency,[3],inactive
same,outcome,[4],inactive
same,Potency,[6],inactive
same,outcome,[7],inactive
same,outcome,[8],inactive
same,Potency,[9],inactive
same,outcome,[11],inactive
same,outcome,[12],inactive
same,Potency,[13],inactive
same,outcome,[18],inactive
same,Potency,[14],inactive
same,Potency,[15],inactive
c1ccc(-c2nc[nH]c2-c2ccccc2)cc1,Potency,[19],inactive
same,Potency,[20],inactive
same,Potency,[2],inactive
same,Potency,[3],inactive
same,outcome,[4],inactive
same,outcome,[5],inactive
same,Potency,[6],inactive
same,outcome,[7],inactive
same,outcome,[8],inactive
same,Potency,[9],inactive
same,outcome,[10],inactive
same,outcome,[11],inactive
same,outcome,[12],inactive
same,Potency,[13],inactive
same,outcome,[18],inactive
same,Potency,[14],inactive
COc1cc(C(C)(C)C)c(O)c(C(C)(C)C)c1,Potency,[19],inactive
same,Potency,[20],inactive
same,Potency,[2],inactive
same,Potency,[3],inactive
same,Potency,[17],27.3 µM (active)
same,outcome,[4],inactive
same,outcome,[5],inactive
same,Potency,[6],inactive
same,outcome,[7],inactive
same,outcome,[8],inactive
same,Potency,[9],inactive
same,outcome,[10],inactive
same,outcome,[11],inactive
same,outcome,[12],inactive
same,Potency,[14],inactive
same,Potency,[15],inactive
same,Potency,[16],inactive
